ROMK primary – ROMK potassium channel modulators, primary screen, cell-based, thallium flux, MLSMR library; Tet-inducible ROMK, thallium flux fluorescence; actives lie on both sides; ATP-sensitive inward rectifier potassium channel 1 (Homo sapiens), P48048; B-score at 10 µM; 130,000 tested, 2% active;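 active = signal ratio slope over the read window, or its plate-corrected B-score, at least 3 SD from the plate mean, either direction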;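 also: B-score of the F/F0 ratio slope over 7 to 12 s after thallium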
Target sequence (P48048 whole entry, looked up): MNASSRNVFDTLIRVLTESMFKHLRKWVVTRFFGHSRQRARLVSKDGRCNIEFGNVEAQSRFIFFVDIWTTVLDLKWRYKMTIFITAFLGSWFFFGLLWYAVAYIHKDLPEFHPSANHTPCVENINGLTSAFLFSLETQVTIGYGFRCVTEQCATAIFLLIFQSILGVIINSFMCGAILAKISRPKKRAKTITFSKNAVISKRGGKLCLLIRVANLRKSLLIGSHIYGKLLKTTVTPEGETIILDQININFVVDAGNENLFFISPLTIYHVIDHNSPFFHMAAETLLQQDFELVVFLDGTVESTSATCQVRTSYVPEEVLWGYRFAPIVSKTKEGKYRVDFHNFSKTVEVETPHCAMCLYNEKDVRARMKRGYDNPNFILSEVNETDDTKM
INS promoter inh – inhibitors of insulin promoter-driven GFP, primary screen, imaging, TRM-6 cells (human fetal islet line), eGFP reporter, cell count; reporter expression induced with tamoxifen; inhibition, % at 2 µM; 130,000 tested, 0.9% active; AID 1273, 2008;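 active = inhibition above the mean plus 3 SD, with well images judged a real hit on visual review, cut at about 60% in these data, passing the limit was not always enough; inconclusive = inhibition over the cutoff but images rejected on review; inactive = inhibition not above the cutoff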
sdo1 growth – growth rescue of sdo1-depleted yeast, primary screen, S. cerevisiae, bone marrow failure model. S. cerevisiae sdo1-depleted JHY4D growth rescue, OD600 30 h; stronger effect = higher value; pdr5 snq2 efflux-pump mutant strain. z-score at 10 µM. 140,000 tested, 0.21% active. AID 817, 2007;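 active = z-score above 3 at both the 24 hr and the 30 hr optical density reads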
Measles CPE – compounds protecting cells from measles virus cytopathic effect, primary screen, measles RdRp inhibitor project, single point, MLSMR library, absorbance. 140,000 tested, 1.5% active. AID 841, 2007. protection (pct of control), % at 4 µM. Measles virus-infected cells, CPE protection; in the data active = protection mostly above about 24%, no sharp cut-off; inactive = mostly below about 26%
SDO1 rescue DR – SDO1-depleted yeast growth rescue, concentration-response, diseases of bone marrow failure, JHY4D, OD600 | shares compounds with sdo1 growth | S. cerevisiae JHY4D (SDO1-depleted) growth rescue, 30 h; stronger effect = higher value; efflux-deficient strain, SNQ2 and PDR5 mutated | OD recovery (test concentration not listed) | 440 tested, 44% active | AID 949, 2007;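 active = yeast growth recovered at 30 hours, either rising with dose fitted slope above 0.001 or with average optical density gain above 0.07, some results past the limit were not filed as active; inactive = growth falling with dose or no effect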
Each line names hits and unclear results; the compound was inactive in the other large screens (follow-up assays come after a bar, where shown). The list is not random: actives were taken first. Their share in the collection is about 3%.

Cc1cc(=O)[nH]c(SCC(=O)NCCC2=CCCCC2)n1	none (no result: sdo1 growth, Measles CPE)
CC(C)(C)NC(=O)NC(=O)COc1ccccn1	sdo1 growth 3.2 (no result: ROMK primary, INS promoter inh) | SDO1 rescue DR inactive
CC(=O)c1ccc(O)c(CSC2=NCCS2)c1	none (no result: sdo1 growth, Measles CPE)
Cc1cs/c(=N/C(=S)Nc2ccccc2)n1C	none
CCOc1ncccc1C(=O)OCC(=O)Nc1ccc(-c2nc3ccc(C)cc3s2)cc1	none | SDO1 rescue DR inactive
CCCc1nn(C)c(C(=O)Nc2ccc3ccccc3c2)c1Cl	sdo1 growth 4.12 | SDO1 rescue DR 0.0962
CN(C)S(=O)(=O)c1cccc(NC(=S)N(CCC#N)Cc2cccnc2)c1	none (no result: sdo1 growth, Measles CPE)
CCOc1ccc(S(=O)(=O)N/N=C2/CC(c3ccccc3)Oc3ccccc32)cc1 (configuration not stated)	none
CCOC(=O)C1CCCN(C(=O)Nc2cccc(Cl)c2)C1 (configuration not stated)	none (no result: ROMK primary) | SDO1 rescue DR inactive
Cn1c(=O)[nH]c(=O)c2c1nc(N1CCCCCC1)n2CCCSc1nnnn1-c1ccccc1	none
COc1ccc2c(c1)sc(N)[n+]2Cc1cc(C)cc2cccnc12	sdo1 growth 9.73 (no result: ROMK primary, INS promoter inh) | SDO1 rescue DR inactive
O=C(CCC(=O)Nc1ccccc1Cl)N/N=C1\CCCc2ccccc21	sdo1 growth 12.6 | SDO1 rescue DR 0.0832
Cc1ccc(C(=O)NCC(=O)OCC(=O)c2ccc3c(c2)OCCO3)cc1C	sdo1 growth 3.1 (no result: INS promoter inh) | SDO1 rescue DR inactive
COc1cccc2c1OCC/C2=N\NC(=O)COc1ccc(C)cc1	none | SDO1 rescue DR inactive
Cc1nc2ccccn2c1C(=O)NCCCN1CCOCC1	none (no result: ROMK primary) | SDO1 rescue DR 0.089
O=C(Nc1cc([N+](=O)[O-])ccc1Cl)C(Sc1ccccc1)c1ccccc1 (configuration not stated)	sdo1 growth 11.2 | SDO1 rescue DR inactive
CCNC(=S)N(CCc1cccc(C)c1)Cc1cc2cc(OC)c(OC)cc2[nH]c1=O	none
O=S(=O)(Nc1cccnc1)c1ccc(Cl)c(C(F)(F)F)c1	sdo1 growth 9.6 | SDO1 rescue DR inactive
CCN(CC)S(=O)(=O)c1ccc(NC2c3ncccc3C(=O)N2Cc2ccccc2)cc1 (configuration not stated)	sdo1 growth 10.3 | SDO1 rescue DR inactive
Cc1nc2ncnn2c(C)c1CCC(=O)O	sdo1 growth 3.87 | SDO1 rescue DR 0.0989
CC1CCC2C(=O)N(c3ccccc3OC(=O)c3ccccc3F)C(=O)C2C1 (configuration not stated)	none (no result: INS promoter inh, sdo1 growth, Measles CPE)
Cc1cc(SCC#N)n2nc(C)c(-c3ccccc3)c2n1	none
CCn1nnnc1SCC(=O)c1ccc2c(c1)OCCO2	sdo1 growth 10 (no result: ROMK primary) | SDO1 rescue DR inactive
CC(C)(C)c1nnc(N/N=C/c2ccc(Br)cc2)n(N)c1=O	none
O=c1cc(-c2ccc(Cl)c(Cl)c2)[nH][nH]1	none
CN1CCN(CC(O)COCCOc2ccc(Br)cc2)CC1 (configuration not stated)	none
COc1ccc(C(=O)NC2CCCCCC2)cc1S(=O)(=O)N1CCCC1	none (no result: sdo1 growth, Measles CPE)
O=C(Cc1coc(-c2ccc(F)cc2)n1)Nc1ccccc1	sdo1 growth 3.2 (no result: ROMK primary) | SDO1 rescue DR inactive
CCn1c(O)c(N=NC2=NC(=O)CS2)c2ccccc21	sdo1 growth 15.9 (no result: ROMK primary) | SDO1 rescue DR inactive
O=C(NCc1ccco1)c1ccc(N2CCCCC2)c([N+](=O)[O-])c1	none
COc1ccc(Cn2c(C)ccc2C)cc1	none
Cc1cccc(NS(=O)(=O)c2cc(C(=O)OC(C)C(=O)NCc3ccc4c(c3)OCO4)ccc2C)c1 (configuration not stated)	none (no result: ROMK primary)
O=C(Cn1cnc2ccccc21)N/N=C/c1ccccc1[N+](=O)[O-]	none (no result: ROMK primary, INS promoter inh)
Cc1cc(C(=O)NCCCOC(C)C)c2ccccc2n1	none (no result: ROMK primary)
COC(=O)C1(C(=O)OC)NOC2C(=O)N(c3ccccc3)C(=O)C21 (configuration not stated)	sdo1 growth 7.8 (no result: ROMK primary) | SDO1 rescue DR 0.092
C=CCN=C(C)C1=C(O)C(C)OC1=O (configuration not stated)	sdo1 growth 14.2 (no result: ROMK primary, INS promoter inh) | SDO1 rescue DR 0.0967
COC(=O)c1c(C)[nH]c(C(=O)/C=C/c2cccc(Cl)c2)c1C	sdo1 growth 10.8 (no result: ROMK primary) | SDO1 rescue DR inactive
CC(C)(C)C(=O)/C(C#N)=C/c1cccs1	none (no result: INS promoter inh, sdo1 growth, Measles CPE)
Brc1ccc(N=C(c2ccccc2)c2ccncc2)cc1	none
COC(=O)c1c(C(=O)OC)c2cc(C)ccn2c1Cl	sdo1 growth 11 (no result: ROMK primary) | SDO1 rescue DR 0.084
O=C(CC1S/C(=N/N=C/c2c[nH]c3ccccc23)NC1=O)Nc1ccccc1 (configuration not stated)	sdo1 growth 3.9 | SDO1 rescue DR 0.085
CCn1c(=O)cc(SCC(=O)NCc2ccc(C)o2)c2ccccc21	none (no result: INS promoter inh)
Fc1ccc(CNC(=S)NC2CCCCCC2)cc1	none (no result: sdo1 growth, Measles CPE)
O=C(COC(=O)/C=C/c1ccccc1[N+](=O)[O-])Nc1ccc(OC(F)F)cc1	sdo1 growth 11.3 | SDO1 rescue DR inactive
O=C(COC(=O)c1cnccn1)c1ccc2c(c1)CCCC2	INS promoter inh inconclusive
N#Cc1c(-c2ccccc2F)cc(C2CC2)nc1SCC(=O)c1cccs1	none (no result: ROMK primary, INS promoter inh)
O=C(CSc1ccccc1)Nc1ccc(C(=O)Nc2ccc(O)cc2)cc1	none (no result: sdo1 growth, Measles CPE)
Cn1c(C(=O)N2CCCC(C(=O)c3ccc(C(F)(F)F)cc3)C2)cc(=O)n(C)c1=O (configuration not stated)	none (no result: sdo1 growth, Measles CPE)
COc1ccc2cc3cc(C(=O)Nc4ccc5c(c4)OCCO5)oc3nc2c1	none | SDO1 rescue DR inactive
COc1ccc2cc3cc(C(=O)Nc4cc(OC)c(OC)c(OC)c4)oc3nc2c1	none
CCOC(=O)c1cccnc1SCC(=O)NC(C)CC (configuration not stated)	none (no result: ROMK primary) | SDO1 rescue DR 0.09
CCOC(=O)C(NC(=O)OC(C)C)(Nc1nccs1)C(F)(F)F (configuration not stated)	sdo1 growth 13.3 (no result: ROMK primary) | SDO1 rescue DR 0.0884
COC(=O)c1ccc(C2c3c(oc4ccc(F)cc4c3=O)C(=O)N2CCO)cc1 (configuration not stated)	none (no result: ROMK primary, INS promoter inh) | SDO1 rescue DR inactive
Cc1cccc(NC(=O)CSc2nc(N)cc(N)n2)c1	none (no result: ROMK primary)

Screening data as filed in PubChem.
